# Laboratory results from ChEMBL document CHEMBL2218924, “A broad activity screen in support of a chemogenomic map for kinase signalling research and drug discovery” (Biochem J, 2013).
# Tests used:
# [1] = molecular target: T1, Ephrin type-A receptor 3 (Homo sapiens) (UniProt P29320); conditions: at 10 µM
# T1 sequence (whole entry): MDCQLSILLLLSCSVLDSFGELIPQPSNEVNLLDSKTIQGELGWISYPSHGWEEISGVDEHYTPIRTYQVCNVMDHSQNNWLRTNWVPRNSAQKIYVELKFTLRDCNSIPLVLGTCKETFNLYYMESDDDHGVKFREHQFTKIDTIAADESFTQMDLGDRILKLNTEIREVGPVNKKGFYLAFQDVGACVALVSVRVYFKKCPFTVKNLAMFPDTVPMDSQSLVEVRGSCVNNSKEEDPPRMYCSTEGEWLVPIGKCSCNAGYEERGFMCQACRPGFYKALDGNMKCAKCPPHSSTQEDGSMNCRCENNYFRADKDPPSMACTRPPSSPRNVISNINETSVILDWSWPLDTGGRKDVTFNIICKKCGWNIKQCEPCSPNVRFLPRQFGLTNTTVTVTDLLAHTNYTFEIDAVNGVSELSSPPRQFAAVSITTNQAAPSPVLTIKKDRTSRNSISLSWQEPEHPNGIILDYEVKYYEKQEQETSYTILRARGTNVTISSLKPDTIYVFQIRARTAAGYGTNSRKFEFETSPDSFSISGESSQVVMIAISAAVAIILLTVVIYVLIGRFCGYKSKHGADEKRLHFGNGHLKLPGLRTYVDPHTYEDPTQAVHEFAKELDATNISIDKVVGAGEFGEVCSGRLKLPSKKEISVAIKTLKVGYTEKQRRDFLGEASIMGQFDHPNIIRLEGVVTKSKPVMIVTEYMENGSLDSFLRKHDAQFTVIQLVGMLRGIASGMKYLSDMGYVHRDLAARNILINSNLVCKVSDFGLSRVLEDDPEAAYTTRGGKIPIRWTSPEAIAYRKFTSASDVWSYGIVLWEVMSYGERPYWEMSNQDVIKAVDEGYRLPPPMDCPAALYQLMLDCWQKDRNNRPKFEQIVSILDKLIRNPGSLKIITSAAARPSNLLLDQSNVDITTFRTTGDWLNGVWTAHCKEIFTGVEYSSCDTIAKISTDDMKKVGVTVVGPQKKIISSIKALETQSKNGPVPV
# [2] = molecular target: Ephrin type-A receptor 4 (Homo sapiens) (UniProt P54764); conditions: at 1 µM
# Chain of Ephrin type-A receptor 4 (Homo sapiens) (P54764 whole entry): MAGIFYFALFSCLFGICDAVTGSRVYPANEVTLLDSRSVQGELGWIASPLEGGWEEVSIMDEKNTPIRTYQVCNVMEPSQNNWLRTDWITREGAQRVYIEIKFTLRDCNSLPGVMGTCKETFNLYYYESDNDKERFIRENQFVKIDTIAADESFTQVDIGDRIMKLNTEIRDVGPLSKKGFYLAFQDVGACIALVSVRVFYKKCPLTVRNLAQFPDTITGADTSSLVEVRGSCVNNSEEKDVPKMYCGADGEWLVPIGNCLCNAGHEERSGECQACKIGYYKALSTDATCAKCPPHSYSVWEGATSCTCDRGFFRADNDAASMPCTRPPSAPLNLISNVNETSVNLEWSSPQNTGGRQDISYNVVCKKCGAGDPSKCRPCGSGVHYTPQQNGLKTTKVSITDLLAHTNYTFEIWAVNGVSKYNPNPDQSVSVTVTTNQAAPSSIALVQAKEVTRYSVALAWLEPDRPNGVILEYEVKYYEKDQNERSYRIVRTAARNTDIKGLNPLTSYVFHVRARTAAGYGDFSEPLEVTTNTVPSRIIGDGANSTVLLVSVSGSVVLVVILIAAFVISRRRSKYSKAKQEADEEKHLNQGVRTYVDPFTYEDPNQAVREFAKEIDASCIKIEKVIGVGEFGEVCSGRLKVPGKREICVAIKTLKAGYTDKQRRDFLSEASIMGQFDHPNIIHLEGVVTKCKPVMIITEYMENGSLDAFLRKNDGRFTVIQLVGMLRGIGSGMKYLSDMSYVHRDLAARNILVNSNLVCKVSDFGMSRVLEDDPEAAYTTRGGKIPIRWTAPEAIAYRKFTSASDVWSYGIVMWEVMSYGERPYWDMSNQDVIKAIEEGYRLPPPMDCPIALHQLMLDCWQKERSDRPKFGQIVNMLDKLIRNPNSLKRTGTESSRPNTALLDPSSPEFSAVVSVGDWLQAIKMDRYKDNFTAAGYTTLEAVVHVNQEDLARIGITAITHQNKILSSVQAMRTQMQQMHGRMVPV
# [3] = molecular target: Ephrin type-A receptor 4 (Homo sapiens) (UniProt P54764); conditions: at 10 µM
# [4] = molecular target: Ephrin type-A receptor 5 (Homo sapiens) (UniProt P54756); conditions: at 1 µM
# Chain of Ephrin type-A receptor 5 (Homo sapiens) (P54756 whole entry): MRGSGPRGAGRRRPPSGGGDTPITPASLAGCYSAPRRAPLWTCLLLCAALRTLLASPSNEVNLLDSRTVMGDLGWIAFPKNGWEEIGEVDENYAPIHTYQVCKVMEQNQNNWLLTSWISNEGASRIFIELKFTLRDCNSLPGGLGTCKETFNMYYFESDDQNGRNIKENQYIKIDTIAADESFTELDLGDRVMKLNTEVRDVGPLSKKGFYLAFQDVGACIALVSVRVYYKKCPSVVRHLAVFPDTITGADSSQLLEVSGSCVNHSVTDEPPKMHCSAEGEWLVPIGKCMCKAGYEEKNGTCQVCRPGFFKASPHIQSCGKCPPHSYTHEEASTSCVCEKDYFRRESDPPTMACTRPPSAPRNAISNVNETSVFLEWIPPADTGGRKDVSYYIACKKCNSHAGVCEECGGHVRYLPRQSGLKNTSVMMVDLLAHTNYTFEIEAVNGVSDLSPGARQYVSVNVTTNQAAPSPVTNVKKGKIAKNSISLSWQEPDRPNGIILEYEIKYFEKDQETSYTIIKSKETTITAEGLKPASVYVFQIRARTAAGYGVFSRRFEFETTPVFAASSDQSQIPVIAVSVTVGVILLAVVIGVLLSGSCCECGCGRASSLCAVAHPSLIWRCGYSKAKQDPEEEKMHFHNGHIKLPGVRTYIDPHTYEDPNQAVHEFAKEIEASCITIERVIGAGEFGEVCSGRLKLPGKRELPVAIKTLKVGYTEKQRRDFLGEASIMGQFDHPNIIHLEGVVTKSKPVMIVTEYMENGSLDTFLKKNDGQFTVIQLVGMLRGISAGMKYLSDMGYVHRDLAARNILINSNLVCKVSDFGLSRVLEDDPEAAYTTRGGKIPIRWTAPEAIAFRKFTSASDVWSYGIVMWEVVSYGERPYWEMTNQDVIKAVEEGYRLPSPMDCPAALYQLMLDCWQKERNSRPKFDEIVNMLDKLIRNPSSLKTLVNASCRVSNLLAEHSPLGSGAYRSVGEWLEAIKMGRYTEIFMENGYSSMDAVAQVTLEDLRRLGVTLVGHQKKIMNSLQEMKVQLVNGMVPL
# [5] = molecular target: Ephrin type-A receptor 5 (Homo sapiens) (UniProt P54756); conditions: at 10 µM
# [6] = molecular target: Ephrin type-A receptor 7 (Homo sapiens) (UniProt Q15375); conditions: at 1 µM
# Chain of Ephrin type-A receptor 7 (Homo sapiens) (Q15375 28-998 limits assumed): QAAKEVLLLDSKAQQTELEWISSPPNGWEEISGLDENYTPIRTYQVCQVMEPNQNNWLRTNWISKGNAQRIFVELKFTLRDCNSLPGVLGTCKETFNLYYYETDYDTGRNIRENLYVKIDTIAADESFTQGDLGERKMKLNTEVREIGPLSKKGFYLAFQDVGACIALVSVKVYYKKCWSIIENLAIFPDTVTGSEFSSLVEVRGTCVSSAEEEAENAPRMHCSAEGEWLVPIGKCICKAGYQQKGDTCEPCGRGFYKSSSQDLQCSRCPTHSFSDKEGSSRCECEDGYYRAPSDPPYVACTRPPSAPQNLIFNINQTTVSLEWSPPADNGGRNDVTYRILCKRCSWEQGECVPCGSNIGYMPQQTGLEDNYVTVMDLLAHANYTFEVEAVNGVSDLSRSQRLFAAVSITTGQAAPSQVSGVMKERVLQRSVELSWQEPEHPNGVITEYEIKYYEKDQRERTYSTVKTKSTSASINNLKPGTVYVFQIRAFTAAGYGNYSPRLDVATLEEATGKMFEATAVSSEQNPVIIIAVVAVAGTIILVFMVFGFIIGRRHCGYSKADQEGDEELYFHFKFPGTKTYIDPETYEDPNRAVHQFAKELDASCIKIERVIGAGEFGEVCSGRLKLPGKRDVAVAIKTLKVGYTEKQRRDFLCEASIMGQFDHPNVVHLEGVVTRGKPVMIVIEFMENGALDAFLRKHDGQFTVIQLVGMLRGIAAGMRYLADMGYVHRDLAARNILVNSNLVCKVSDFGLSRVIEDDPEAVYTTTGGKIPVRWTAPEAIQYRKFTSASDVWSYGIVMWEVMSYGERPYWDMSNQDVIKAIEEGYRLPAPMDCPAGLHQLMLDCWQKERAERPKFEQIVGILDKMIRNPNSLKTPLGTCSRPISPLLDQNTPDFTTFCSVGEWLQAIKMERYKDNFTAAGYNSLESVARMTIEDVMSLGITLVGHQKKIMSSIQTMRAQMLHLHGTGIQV
# [7] = molecular target: Ephrin type-A receptor 7 (Homo sapiens) (UniProt Q15375); conditions: at 10 µM
# [8] = molecular target: T2, Ephrin type-A receptor 8 (Homo sapiens) (UniProt P29322); conditions: at 1 µM
# T2 sequence (whole entry): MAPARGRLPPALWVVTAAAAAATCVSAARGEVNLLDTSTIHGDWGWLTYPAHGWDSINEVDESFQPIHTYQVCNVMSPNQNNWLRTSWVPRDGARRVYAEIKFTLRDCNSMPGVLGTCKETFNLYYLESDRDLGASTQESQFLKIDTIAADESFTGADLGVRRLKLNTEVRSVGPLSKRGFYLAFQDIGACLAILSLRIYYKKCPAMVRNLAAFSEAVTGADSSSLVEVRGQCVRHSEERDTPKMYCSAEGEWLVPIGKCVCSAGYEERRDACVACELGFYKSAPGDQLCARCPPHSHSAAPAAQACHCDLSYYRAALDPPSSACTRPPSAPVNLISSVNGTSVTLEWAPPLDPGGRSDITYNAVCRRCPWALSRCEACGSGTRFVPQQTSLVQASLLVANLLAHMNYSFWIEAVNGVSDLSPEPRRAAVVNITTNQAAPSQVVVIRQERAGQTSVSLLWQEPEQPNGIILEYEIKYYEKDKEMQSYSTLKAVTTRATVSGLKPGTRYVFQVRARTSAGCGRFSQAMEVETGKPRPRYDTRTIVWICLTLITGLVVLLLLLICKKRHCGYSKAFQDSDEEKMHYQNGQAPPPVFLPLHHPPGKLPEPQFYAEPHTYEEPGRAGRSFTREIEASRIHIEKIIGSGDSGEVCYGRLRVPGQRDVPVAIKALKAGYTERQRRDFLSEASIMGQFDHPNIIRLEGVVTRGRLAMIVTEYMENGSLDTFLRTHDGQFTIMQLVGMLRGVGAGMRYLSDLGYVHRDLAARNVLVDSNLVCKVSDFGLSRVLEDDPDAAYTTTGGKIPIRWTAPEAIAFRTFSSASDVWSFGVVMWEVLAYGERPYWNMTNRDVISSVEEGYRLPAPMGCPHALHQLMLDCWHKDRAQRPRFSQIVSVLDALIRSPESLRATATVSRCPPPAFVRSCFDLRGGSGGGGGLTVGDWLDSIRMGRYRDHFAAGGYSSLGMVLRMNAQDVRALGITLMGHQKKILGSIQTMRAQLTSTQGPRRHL
# [9] = molecular target: T2, Ephrin type-A receptor 8 (Homo sapiens); conditions: at 10 µM
# [10] = molecular target: T3, Ephrin type-B receptor 1 (Homo sapiens) (UniProt P54762); conditions: at 1 µM
# T3 sequence (whole entry): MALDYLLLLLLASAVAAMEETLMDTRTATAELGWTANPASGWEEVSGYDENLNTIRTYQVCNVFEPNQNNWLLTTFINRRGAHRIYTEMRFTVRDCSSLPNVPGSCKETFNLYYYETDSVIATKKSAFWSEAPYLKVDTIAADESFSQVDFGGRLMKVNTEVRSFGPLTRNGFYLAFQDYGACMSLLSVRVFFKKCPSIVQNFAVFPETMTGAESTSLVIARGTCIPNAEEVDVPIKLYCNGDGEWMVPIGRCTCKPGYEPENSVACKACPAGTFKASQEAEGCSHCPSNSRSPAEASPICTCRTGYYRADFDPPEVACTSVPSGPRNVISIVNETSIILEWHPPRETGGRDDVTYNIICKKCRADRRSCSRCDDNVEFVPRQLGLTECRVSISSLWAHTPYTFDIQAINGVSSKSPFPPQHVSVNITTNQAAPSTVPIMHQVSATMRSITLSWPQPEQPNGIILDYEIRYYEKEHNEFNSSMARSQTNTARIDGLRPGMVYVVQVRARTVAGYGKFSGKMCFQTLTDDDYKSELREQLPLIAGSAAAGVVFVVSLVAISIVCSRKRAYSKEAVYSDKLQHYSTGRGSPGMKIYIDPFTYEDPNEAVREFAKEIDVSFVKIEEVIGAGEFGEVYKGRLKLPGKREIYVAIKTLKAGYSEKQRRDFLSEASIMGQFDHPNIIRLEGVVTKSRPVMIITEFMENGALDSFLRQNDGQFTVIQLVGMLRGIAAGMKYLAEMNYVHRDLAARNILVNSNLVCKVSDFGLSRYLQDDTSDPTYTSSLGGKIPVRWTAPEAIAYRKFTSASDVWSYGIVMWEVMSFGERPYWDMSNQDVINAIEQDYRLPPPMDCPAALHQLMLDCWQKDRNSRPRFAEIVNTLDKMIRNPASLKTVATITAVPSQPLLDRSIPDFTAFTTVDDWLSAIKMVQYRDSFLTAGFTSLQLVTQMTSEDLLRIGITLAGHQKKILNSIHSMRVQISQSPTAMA
compound,measurement,setting,value
Cc1ccc(NC2=CC(=O)c3sc(C)nc3C2=O)cc1,residual activity,[1],97%
same,residual activity,[2],101%
same,residual activity,[3],112%
same,residual activity,[4],110%
same,residual activity,[5],100%
same,residual activity,[6],90%
same,residual activity,[7],83%
same,residual activity,[8],89%
same,residual activity,[9],96%
same,residual activity,[10],81%
